# Experimental data: the supplement of paper PMC10338343
# ± gives the standard deviation.
# Test system: EfPiwi piRISC loaded with piRNA #1 (26 nt)
# Experiment: pre-steady-state target cleavage rate (min^-1); auxiliary factor: 500 nM Ephydatia muelleri Gtsf1; guide: piRNA #1 5'p-UGAGGUAGUAGGUUGUAUAGUAUCCA; MIWI and MILI are mouse PIWI proteins and EfPiwi is from a freshwater sponge; tags in brackets are library labels; higher = faster piRNA-guided slicing of the target
# Protocol: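 Cleave-'n-Seq: a library of target RNAs (target site in constant flanks) at […] was incubated with 1 nM active freshwater sponge Ephydatia fluviatilis Piwi piRISC (synthetic 5'-monophosphorylated piRNA guide) with or without 500 nM EmGtsf1 at 33 °C for 1 min to 16 h. Uncleaved targets were sequenced and the pooled three trials fitted to a burst-and-steady-state model to give the pre-steady-state cleavage rate (min^-1). Sequence is the target site only. Fits with R² ≤ 0 are excluded.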
row,Sequence,pre-steady-state target cleavage rate
1,GGAGAGGAUACUAUAGAACCUUCUACCUCA,0.003 ± 0.002
2,GGAGACCUAACUAUACAACGUACUUCCUCA,0.00713 ± 0.0049
3,GGAGACCUUACGAUACAACCUACUACCUCA,0.0548 ± 0.021
4,GGAGUGGAUACUAUACAAUCCUACUACCUCA,0.0124 ± 0.0065
5,GGAGACGAUACUAUAGCAACCUACUACCUCA,0.00432 ± 0.0027
6,GGAGACCAUUCUAUACAACCUACUACCUCA,0.0597 ± 0.02
7,GGAGACGAUACUAUACAACCUACUACCUUA,0.224 ± 0.068
8,GGAGUCGAUACUAUACAUCCUACUACCUCA,0.0165 ± 0.007
9,GGAGACGAUUCUAUACAUCCUACUACCUCA,0.00332 ± 0.0024
10,GGAGUGGAUACUAUACAACGUAGUACCUCA,0.00292 ± 0.0011
11,GGAGAGGUUACUUUACAACCUACUACCUCA,0.00375 ± 0.0031
12,GGAGACCUUGACUAUACAACCUACUACCUCA,0.00922 ± 0.0051
13,GGAGUCGAUACUAAACAACCUACUACCUCA,0.00865 ± 0.0048
14,GGAGACCAUACUAUGACAACCUACUACCUCA,0.00762 ± 0.0033
15,GGAGAGCAUACUAUACAAGCUACUACCUCA,0.00318 ± 0.0023
16,GGAGACCAUACUAUACAACCUACUACCUA,0.0149 ± 0.0065
17,GGAGACCAAUACUAUACAACCUACUACCUCA,0.5 ± 0.18
18,GGAGACCUAACAUACAACCUACUACCUCA,0.0097 ± 0.005
19,GGAGACCUAUGUAUACAACCUACUACCUCCA,0.00535 ± 0.004
20,GGAGACGAUACUAUACAUCCUACAACCUCA,0.00566 ± 0.0028

row,Sequence,pre-steady-state target cleavage rate
1,GGAGUGGAUACUAUACAUCCUACUACCUCA,0.124 ± 0.044
2,GGAGAGGAGACUAUACAACCUACUACCUCA,0.0151 ± 0.0058
3,GGAGACGUUACUAUAGAACCUACUACCUCA,0.0026 ± 0.0023
4,GGAGACCUAUCUAUACCAACCUACUACCUCA,0.00573 ± 0.0036
5,GGAGACCUAUCUAUACAACCUACUACCUCG [g2:g20:cont:t1G],0.061 ± 0.024
6,GGAGUGCAUACUAUUCAACCUACUACCUCA,0.00471 ± 0.0042
7,GGAGACGAUACUAUACAAGCUACUACCUCA,0.00854 ± 0.0028
8,GGAGAGGAUACUAUACAUCCUACAACCUCA,0.00339 ± 0.0022
9,GGAGAGGAUACUAAACAACCUUCUACCUCA,0.00394 ± 0.0023
10,GGAGACGAUACUAUACAACUACUACCUCA,0.00742 ± 0.0033
11,GGAGACCAUACUAUACAACCUACUACCUGCA,0.00318 ± 0.002
12,GGAGACCAUACUAUACAACCCUACUACCUCA,0.00693 ± 0.0035
13,GGAGAGGAUACUAUACAACCUAGUACCUGA,0.00379 ± 0.0015
14,GGAGUGGAUACUAUACAAGCUACUAGCUCA,0.00331 ± 0.0021
15,GGAGAGGAUACUAUACAUCCUACUACCUGA,0.00462 ± 0.002
16,GGAGACGAUACUAAACAACCUUCUACCUCA,0.00427 ± 0.004
17,GGAGAGGAUACUAUACACACCUACUACCUCA,0.00541 ± 0.0039
18,GGAGACGAUACUAAACAAGCUACUACCUCA,0.00331 ± 0.0031
19,GGAGUGUAUACUAUACAACCUACUACCUCA,0.0133 ± 0.0057
20,GGAGACCUAUGAAUACAACCUACUACCUCA [g2:g18:cont:t1A],0.00706 ± 0.0032
